Values joined by “and” are separate entries in the source; they are usually repeats but may differ in a detail not shown here. Equal entries are not always repeated. Some structures have more than one record in an assay (separate samples or runs), and their calls can disagree. Active and inactive are the calls of the source. Rule for the calls: active = hit-call score of the fitted dose curve at least 0.9, where 1 is the maximum; inactive = score below 0.9.
Each molecule was assayed on Interleukin-1 alpha (IL1a), IL1A (gene 3552) (assay: BSK_BE3C_IL1a: BioMAP Diversity Plus: BE3C Assay for Interleukin-1 alpha (IL1a) Biomarker Activity (AID 2283016)). Details: primary human bronchial epithelial cells; actives raise or lower the signal.
Procedure, shortened: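 BE3C primary human bronchial epithelium; cpd 24 h; IL-1a by ELISA; bidirectional fit vs DMSO; parallel SRB (0.1% SRB, 10% TCA fix, 560 nm) for cytotoxicity.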

Compound	AC50	outcome
Oc1ccc(Nc2ccccc2)cc1	13.4 µM (active)	–
O=S(=O)(O)C(F)(F)C(F)(F)C(F)(F)C(F)(F)C(F)(F)C(F)(F)C(F)(F)F	–	inactive
C=CC(F)(F)C(F)(F)C(F)(F)C(F)(F)C(F)(F)C(F)(F)C(F)(F)C(F)(F)C=C	–	inactive
CC(=O)Nc1ccc(N=Nc2cc(C)ccc2O)cc1	–	inactive
O=P(O)(O)OCCC(F)(F)C(F)(F)C(F)(F)C(F)(F)C(F)(F)C(F)(F)F	–	inactive
CCCCCCCOC(=O)c1ccccc1C(=O)OCCCCCCC	–	inactive
CCCCCCCCCCCCCCCC[N+](C)(C)Cc1ccccc1	8.81 µM (active)	–
O=C(O)C(F)(F)C(F)(F)C(F)(F)C(F)(F)C(F)(F)C(F)(F)C(F)(F)C(F)(F)C(F)(F)C(F)(F)C(F)(F)C(F)(F)C(F)(F)F	–	inactive
O=C(O)C(F)(F)C(F)(F)C(F)(F)C(F)(F)C(F)(F)C(F)(F)C(F)(F)C(F)(F)C(F)(F)C(F)(F)C(F)(F)C(F)(F)F	–	inactive
O=C(O)C(F)(F)C(F)(F)C(F)(F)C(F)(F)C(F)(F)C(F)(F)C(F)(F)C(F)(F)C(F)(F)C(F)F	17.8 µM (active) and 14.6 µM (active)	–
O=C(O)C(F)(OC(F)(F)C(F)(OC(F)(F)C(F)(OC(F)(F)C(F)(F)C(F)(F)F)C(F)(F)F)C(F)(F)F)C(F)(F)F (stereo not given)	–	inactive

These molecules were tested on Monocyte Chemoattractant Protein-1 (MCP1), CCL2 (gene 6347) (assay: BSK_3C_MCP1: BioMAP Diversity Plus: 3C Assay for Monocyte Chemoattractant Protein-1 (MCP1) Biomarker Activity (AID 2283017)). Details: primary human endothelial cells (HUVEC); actives raise or lower the signal.
Procedure, shortened: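 HUVEC, 3C system; 24 h chemical exposure; MCP-1 by ELISA; bidirectional curve fit vs DMSO baseline.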

Compound	outcome
OCC(F)(F)C(F)(F)C(F)(F)C(F)F	inactive
Oc1ccc(Nc2ccccc2)cc1	inactive
O=C(O)C(F)(F)C(F)(F)OC(F)(F)F	inactive
O=S(=O)(O)C(F)(F)C(F)(F)C(F)(F)C(F)(F)C(F)(F)C(F)(F)C(F)(F)F	inactive
O=C(O)C(F)(F)C(F)(F)C(F)(F)F	inactive
O=P(O)(O)OCCC(F)(F)C(F)(F)C(F)(F)C(F)(F)C(F)(F)C(F)(F)F	inactive
CCCCCCCOC(=O)c1ccccc1C(=O)OCCCCCCC	inactive
FC(F)(F)C(F)(F)C(F)(F)CI	inactive
O=C(O)C(F)(F)C(F)(F)C(F)(F)C(F)(F)C(F)(F)C(F)(F)C(F)(F)C(F)(F)C(F)(F)C(F)(F)C(F)(F)C(F)(F)C(F)(F)F	inactive
FC(F)(F)C(F)(F)C(F)(F)C(F)(F)C(F)(F)C(F)(F)CC1CO1 (stereo not given)	inactive
O=C(O)C(F)(OC(F)(F)C(F)(OC(F)(F)C(F)(OC(F)(F)C(F)(F)C(F)(F)F)C(F)(F)F)C(F)(F)F)C(F)(F)F (stereo not given)	inactive

The molecules below were run on Monocyte Chemoattractant Protein-1 (MCP1), CCL2 (gene 6347) (assay: BSK_4H_MCP1: BioMAP Diversity Plus: 4H Assay for Monocyte Chemoattractant Protein-1 (MCP1) Biomarker Activity (AID 2283018)). Details: primary human endothelial cells (HUVEC); actives raise or lower the signal.
Procedure, shortened: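 ELISA read-out of MCP-1 from human vascular endothelial primary cells taken at 24 hours after compound exposure. Activity was fitted in both directions relative to DMSO, which served as negative control.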

Compound	outcome	AC50
OCC(F)(F)C(F)(F)C(F)(F)C(F)F	inactive	–
Oc1ccc(Nc2ccccc2)cc1	–	9.6 µM (active)
O=C(O)C(F)(F)C(F)(F)OC(F)(F)F	inactive	–
CCCCCCOC(=O)c1ccccc1O	–	33.5 µM (active) and 34.3 µM (active)
O=S(=O)(O)C(F)(F)C(F)(F)C(F)(F)C(F)(F)C(F)(F)C(F)(F)C(F)(F)F	inactive	–
O=C(O)C(F)(F)C(F)(F)C(F)(F)C(F)(F)F	inactive	–
O=C(O)C(F)(F)C(F)(F)C(F)(F)F	inactive	–
C=CC(F)(F)C(F)(F)C(F)(F)C(F)(F)C(F)(F)C(F)(F)C(F)(F)C(F)(F)C=C	inactive	–
CC(=O)Nc1ccc(N=Nc2cc(C)ccc2O)cc1	inactive	–
N=C(N)C(F)(F)C(F)(F)C(F)(F)C(F)(F)C(F)(F)C(F)(F)C(F)(F)F	inactive	–
O=C(O)C(F)(F)C(F)(F)C(F)(F)C(F)(F)C(F)(F)C(F)(F)C(F)(F)C(F)(F)Cl	inactive	–
O=P(O)(O)OCCC(F)(F)C(F)(F)C(F)(F)C(F)(F)C(F)(F)C(F)(F)F	inactive	–
CCCCCCCOC(=O)c1ccccc1C(=O)OCCCCCCC	inactive	–
CCCCCCCCCCCCCCCC[N+](C)(C)Cc1ccccc1	–	1.37 µM (active)
FC(F)(F)C(F)(F)C(F)(F)CI	inactive	–
O=C(O)C(F)(F)C(F)(F)C(F)(F)C(F)(F)C(F)(F)C(F)(F)C(F)(F)C(F)(F)C(F)(F)C(F)(F)C(F)(F)C(F)(F)C(F)(F)F	inactive	–
O=C(O)C(F)(F)C(F)(F)C(F)(F)C(F)(F)C(F)(F)C(F)(F)C(F)(F)C(F)(F)C(F)(F)C(F)(F)C(F)(F)C(F)(F)F	inactive	–
CC(C)(C)C(=O)CC(=O)C(F)(F)C(F)(F)C(F)(F)F	inactive	–
FC(F)(F)C(F)(F)C(F)(F)C(F)(F)C(F)(F)C(F)(F)CC1CO1 (stereo not given)	inactive	–
O=C(O)C(F)(F)C(F)(F)C(F)(F)C(F)(F)C(F)(F)C(F)(F)C(F)(F)C(F)(F)C(F)(F)C(F)F	inactive	30 µM (active)
O=C(O)C(F)(OC(F)(F)C(F)(OC(F)(F)C(F)(OC(F)(F)C(F)(F)C(F)(F)F)C(F)(F)F)C(F)(F)F)C(F)(F)F (stereo not given)	inactive	–
FC(F)(F)C(F)(F)C(F)(F)C(F)(F)C(F)(F)CCI	inactive	–

Each molecule was assayed on Human Leukocyte Antigen - DR isotype (HLADR), HLA-DRA (gene 3122) (assay: BSK_3C_HLADR: BioMAP Diversity Plus: 3C Assay for Human Leukocyte Antigen - DR isotype (HLADR) Biomarker Activity (AID 2283019;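 for outcome: ELISA of cell-surface HLA-DR on HUVEC 24 h after dosing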)). Details: primary human endothelial cells (HUVEC); actives raise or lower the signal.
Procedure, shortened: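 HUVEC, 3C stimulation, 24 h post-dose; HLA-DR by ELISA; bidirectional curve fit vs DMSO baseline; gain or loss of signal scored.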

Compound	outcome	AC50
OCC(F)(F)C(F)(F)C(F)(F)C(F)F	inactive	–
Oc1ccc(Nc2ccccc2)cc1	–	20 µM (active)
O=C(O)C(F)(F)C(F)(F)OC(F)(F)F	inactive	–
CCCCCCOC(=O)c1ccccc1O	–	37.4 µM (active) and 43.7 µM (active)
O=S(=O)(O)C(F)(F)C(F)(F)C(F)(F)C(F)(F)C(F)(F)C(F)(F)C(F)(F)F	inactive	–
O=C(O)C(F)(F)C(F)(F)C(F)(F)C(F)(F)F	inactive	–
O=C(O)C(F)(F)C(F)(F)C(F)(F)F	inactive	–
C=CC(F)(F)C(F)(F)C(F)(F)C(F)(F)C(F)(F)C(F)(F)C(F)(F)C(F)(F)C=C	inactive	–
CC(=O)Nc1ccc(N=Nc2cc(C)ccc2O)cc1	–	14.5 µM (active)
N=C(N)C(F)(F)C(F)(F)C(F)(F)C(F)(F)C(F)(F)C(F)(F)C(F)(F)F	inactive	30 µM (active)
O=C(O)C(F)(F)C(F)(F)C(F)(F)C(F)(F)C(F)(F)C(F)(F)C(F)(F)C(F)(F)Cl	–	53.3 µM (active) and 49 µM (active)
O=P(O)(O)OCCC(F)(F)C(F)(F)C(F)(F)C(F)(F)C(F)(F)C(F)(F)F	inactive	–
CCCCCCCOC(=O)c1ccccc1C(=O)OCCCCCCC	inactive	–
CCCCCCCCCCCCCCCC[N+](C)(C)Cc1ccccc1	–	0.977 µM (active)
FC(F)(F)C(F)(F)C(F)(F)CI	inactive	–
O=C(O)C(F)(F)C(F)(F)C(F)(F)C(F)(F)C(F)(F)C(F)(F)C(F)(F)C(F)(F)C(F)(F)C(F)(F)C(F)(F)C(F)(F)C(F)(F)F	inactive	–
O=C(O)C(F)(F)C(F)(F)C(F)(F)C(F)(F)C(F)(F)C(F)(F)C(F)(F)C(F)(F)C(F)(F)C(F)(F)C(F)(F)C(F)(F)F	inactive	–
CC(C)(C)C(=O)CC(=O)C(F)(F)C(F)(F)C(F)(F)F	inactive	30 µM (active)
FC(F)(F)C(F)(F)C(F)(F)C(F)(F)C(F)(F)C(F)(F)CC1CO1 (stereo not given)	inactive	–
O=C(O)C(F)(F)C(F)(F)C(F)(F)C(F)(F)C(F)(F)C(F)(F)C(F)(F)C(F)(F)C(F)(F)C(F)F	inactive	37.5 µM (active)
O=C(O)C(F)(OC(F)(F)C(F)(OC(F)(F)C(F)(OC(F)(F)C(F)(F)C(F)(F)F)C(F)(F)F)C(F)(F)F)C(F)(F)F (stereo not given)	inactive	–
FC(F)(F)C(F)(F)C(F)(F)C(F)(F)C(F)(F)CCI	inactive	–

From PubChem BioAssay (EPA / NIEHS)
